Experimental data: paper PMC4336329 (PLoS ONE, 2015)
The whole screen tested about 310,000 compounds, of which about 14,000 (4.5%) showed an effect of 50% or more. The effect is printed as a negative number. Many of the other results were omitted from the sample, so strong results are more common in it than they were.

Each molecule was assayed against human ether-à-go-go-related gene (hERG) potassium channel (human, UniProt Q12809) (assay: primary screen, population patch clamp on CHO cells stably expressing hERG; higher = less effect of the substance).
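Note: peak tail current of the secondary pulse compared with the same well before compound.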

human ether-à-go-go-related gene (hERG) potassium channel, sequence (Q12809 whole entry, looked up): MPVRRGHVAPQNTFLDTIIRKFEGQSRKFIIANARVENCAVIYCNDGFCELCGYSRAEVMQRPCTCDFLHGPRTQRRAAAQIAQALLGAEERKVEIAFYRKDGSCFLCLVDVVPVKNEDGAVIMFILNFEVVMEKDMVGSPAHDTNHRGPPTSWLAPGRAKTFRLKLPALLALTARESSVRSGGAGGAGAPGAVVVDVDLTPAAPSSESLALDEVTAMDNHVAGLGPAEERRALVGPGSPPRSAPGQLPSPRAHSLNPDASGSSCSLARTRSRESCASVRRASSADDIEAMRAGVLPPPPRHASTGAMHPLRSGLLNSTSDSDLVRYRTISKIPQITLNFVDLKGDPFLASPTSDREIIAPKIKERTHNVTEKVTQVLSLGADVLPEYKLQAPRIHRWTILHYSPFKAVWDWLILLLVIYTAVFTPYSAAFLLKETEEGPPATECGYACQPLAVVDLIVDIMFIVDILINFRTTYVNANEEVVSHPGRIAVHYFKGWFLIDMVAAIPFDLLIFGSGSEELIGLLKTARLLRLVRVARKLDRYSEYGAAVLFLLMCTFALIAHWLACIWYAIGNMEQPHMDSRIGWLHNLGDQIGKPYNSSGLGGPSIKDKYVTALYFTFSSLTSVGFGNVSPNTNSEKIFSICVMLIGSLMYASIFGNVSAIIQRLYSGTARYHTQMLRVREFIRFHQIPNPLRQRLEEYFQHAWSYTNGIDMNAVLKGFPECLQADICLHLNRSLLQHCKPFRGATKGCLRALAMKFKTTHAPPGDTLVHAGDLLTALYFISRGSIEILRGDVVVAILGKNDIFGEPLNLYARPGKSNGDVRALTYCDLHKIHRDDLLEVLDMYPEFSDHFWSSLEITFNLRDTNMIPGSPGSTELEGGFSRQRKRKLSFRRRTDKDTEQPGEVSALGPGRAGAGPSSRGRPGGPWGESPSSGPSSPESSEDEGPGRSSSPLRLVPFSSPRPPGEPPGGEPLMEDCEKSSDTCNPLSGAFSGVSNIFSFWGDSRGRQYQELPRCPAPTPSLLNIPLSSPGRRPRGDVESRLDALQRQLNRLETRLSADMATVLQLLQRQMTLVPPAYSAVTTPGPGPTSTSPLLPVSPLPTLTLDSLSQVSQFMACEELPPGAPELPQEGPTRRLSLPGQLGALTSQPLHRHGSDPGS

| Structure (SMILES) | hERG current change (%, negative = inhibition) at 10uM [%] |
| --- | --- |
| CCCC[C@@H]1C[C@H]1[C@@H](NC(=O)c1ccco1)c1ccc(Cl)cc1 | -50.2 |
| COc1ccc(NC(=O)CN2CCN(CC(=O)Nc3ccccc3Cl)CC2)cc1 | -74.1 |
| CCCCCOc1ccc(CSC2=NCCN2)cc1[N+](=O)[O-] | -80.2 |
| CC(=O)N1N=C(c2cccc([N+](=O)[O-])c2)OC1c1ccc(Br)cc1 (centres unmarked) | -7.59 |
| Cc1noc(C)c1C(=O)Nc1nc2ccc(S(C)(=O)=O)cc2s1 | 2.86 |
| CCN(C(=O)COC(=O)c1ccc(C)c(S(=O)(=O)N2CCOCC2)c1)C1CCS(=O)(=O)C1 (centres unmarked) | 1.32 |
| Cc1ccc(S(=O)(=O)CCC(=O)N2CCc3ccccc32)cc1 | -16 |
| CC1CCN(S(=O)(=O)c2ccc3c(c2)N(CC(=O)NCCCOC(C)C)C(=O)CO3)CC1 | 12.8 |
| O=c1c(Oc2ccccc2F)coc2cc(OCc3cnn(-c4ccccc4)c3)ccc12 | -55 |
| CCn1c(CCNC(=O)c2cccs2)nnc1SCC(=O)Nc1ccc(Cl)cc1 | -49.7 |
| COC(=O)c1ccc2c(=O)n(Cc3ccc4c(c3)OCO4)c(=S)[nH]c2c1 | 16.3 |
| Nn1c(SCc2ccc(Br)cc2)nnc1-c1ccccn1 | 17.5 |
| O=C(NC1CCCCC1)N1CCc2[nH]c3ccccc3c2C1 | 3.15 |
| O=C(N/N=C/c1ccc([N+](=O)[O-])o1)C1CCCC1 | 10.6 |
| COc1cccc(C(=O)Oc2ccc3ccc(=O)oc3c2)c1 | 42.3 |
| CCC(=O)NCCc1nc2cc(NC(=O)c3ccc(F)cc3)ccc2n1C | 1.29 |
| CCOc1ccccc1NC(=O)c1ccc2c(=O)n3c(nc2c1)CCCCC3 | -58.6 |
| CC(=O)N1N=C(c2ccc(NS(=O)(=O)c3ccccc3)cc2)CC1c1ccco1 (centres unmarked) | -12.2 |
| Cc1ccc2c(c1)C(c1ccc(F)cc1)N(C(=O)c1ccccc1Br)CC(=O)N2 (centres unmarked) | -16.1 |
| Cc1cc(C)cc(NC(=O)COC(=O)Cn2cnc3c2c(=O)n(C)c(=O)n3C)c1 | -41.1 |
| Oc1cccc(C2c3[nH]c4ccccc4c3CCN2Cc2ccc3c(c2)CCO3)c1 (centres unmarked) | 9.6 |
| COc1ccc(C2(c3ccc(OC)cc3)NC(=O)N(CC(=O)NC3(C#N)CCCCC3)C2=O)cc1 | -42.4 |
| O=C(c1cccc(F)c1)N1C2C=CC(C2)C1(C(F)(F)F)C(F)(F)F (centres unmarked) | -0.667 |

| Structure (SMILES) | hERG current change (%, negative = inhibition) at 10uM [%] |
| --- | --- |
| CCOc1ccc(CN2CCN(C(=O)c3cccc(F)c3)CC2)cc1.O=C(O)C(=O)O | -62 |
| CCOCCCNC(=O)/C(C#N)=C/c1ccccc1F | 23.5 |
| O=c1[nH]c2c(c(=O)[nH]1)CCC2 | 17.7 |
| NS(=O)(=O)c1cccnc1Nc1cccc(Cl)c1 | 11.8 |
| COc1ccc(NS(=O)(=O)c2cccc(C(=O)NNC(=O)NCCCl)c2)cc1 | 20.3 |
| CCc1ccc(CN(C)C(=O)C2CCC(=O)N(CCc3ccc(OC)cc3)C2)nc1 (centres unmarked) | -79.9 |
| O=C(C1=C[C@@H](c2ccc(Br)cc2)C[C@@H](OCCCCO)O1)N1CCN(Cc2ccc3c(c2)OCO3)CC1 | -55.3 |
| Cc1cccc(N2CCN(C(=O)c3ccccc3SCC(=O)N3CCCC3)CC2)c1C | -34.7 |
| CCN(Cc1ccncc1)Cc1ccc(OC)cc1OC.O=C(O)C(=O)O | -51.4 |
| COC(=O)C1CCN(Cc2cn(-c3ccccc3)nc2-c2ccc3c(c2)OCO3)CC1 | -33.7 |
| COc1ccc(N=C2SC(C(=O)N3CCN(c4ccccc4)CC3)CC(=O)N2C)cc1 (centres unmarked) | -13 |
| Cc1ccc2[nH]c(=O)c3cc(C(=O)NCC4CCCO4)sc3c2c1 (centres unmarked) | -3.5 |
| CCOC(=O)CSc1nc2cc(C(=O)OC)ccc2c(=O)n1CCN1CCOCC1 | -38.4 |
| COc1cccc2sc(=NC(=O)CS(=O)(=O)c3ccc(Cl)cc3)n(C)c12 | -60.8 |
| Cc1cccc(NC(=O)CN(C)S(=O)(=O)c2ccc(-c3ccc(=O)[nH]n3)s2)c1C | -19.9 |
| O=C(Cn1cnc2cc([N+](=O)[O-])ccc2c1=O)Nc1cccc2ccccc12 | -5.73 |
| CCN(CC)CCC(c1cc(OC)c(OC)c(OC)c1)c1c(OC)cc(OC)c2c(C)cc(=O)oc12 (centres unmarked) | -48.5 |
| O=C(NCCCN1CCOCC1)c1ccc(CS(=O)(=O)c2c(Cl)cccc2Cl)o1 | 2.35 |
| Cc1ccc(CN2CC(C(=O)Nc3cccc(S(=O)(=O)N4CCCCC4)c3)CC2=O)cc1 (centres unmarked) | 6.85 |
| CN1CC(=O)N=C1N | 8.56 |
| CCn1c(N2CCN(S(=O)(=O)CC)CC2)nc2ccccc21 | -37.7 |
| COc1ccc(C)cc1C(=O)CCC(=O)NCCc1ccc(S(N)(=O)=O)cc1 | 19.6 |
| CCC(=O)N1CCc2cc(S(=O)(=O)N3CCN(C(=O)c4ccco4)CC3)ccc21 | -21.8 |

| Structure (SMILES) | hERG current change (%, negative = inhibition) at 10uM [%] |
| --- | --- |
| O=C(O)CN(Cc1ccccc1)S(=O)(=O)c1ccc(F)cc1 | 2.09 |
| Cc1cc(NC(=O)/C=C/c2ccccc2)c(C(C)C)cc1O | 10.7 |
| CCOC(=O)N1CCC(NC(=O)C2CCCN(Cc3nc(-c4ccc(CC)cc4)oc3C)C2)CC1 (centres unmarked) | -71.5 |
| Cc1noc(C)c1COc1ccc(C(=O)OCC(=O)NCCN2C(=O)CSC2=O)cc1 | -8.06 |
| CC1CCN(S(=O)(=O)c2c[nH]c(=O)[nH]c2=O)CC1 | 6.09 |
| O=c1oc2ccccc2n1CCn1c2ccccc2c2nc3ccccc3nc21 | 10.7 |
| O=C(O)/C=C/C(=O)Nc1cccc(C(F)(F)F)c1 | 7.79 |
| CC1(C)OC(=O)C(=CNc2cccc(C(=O)O)c2)C(=O)O1 | 18.7 |
| O=C(NCc1cccc(Br)c1)C1CC2Cn3c(nc4ccccc43)C2N1Cc1ccccc1 (centres unmarked) | -74.2 |
| CN1/C(=C\C=C(C#N)C#N)C(C)(C)c2ccccc21 | 11.5 |
| O=C(Nc1ccc(Oc2cccnc2)cc1)C1CCN(Cc2cccc(Cl)c2)CC1 | -52.8 |
| CCN(CC)S(=O)(=O)c1cc(C(=O)Nc2cc(Cl)ccc2N2CCN(C)CC2)ccc1Cl | -53.5 |
| CCOc1ccc(NC(=O)c2ccccc2NC(=O)c2cccnc2)cc1 | 7.52 |
| CCCCN(CC)Cc1ccc(CNC(=S)Nc2c(C)cc(C)cc2C)o1 | -54.8 |
| Cl.OC(COc1ccc(Br)cc1)CN1CCCC1 (centres unmarked) | -24.3 |
| Nc1c(C(=O)NCCN2CCOCC2)c2nc3ccccc3nc2n1CCc1ccccc1F | -27.2 |
| CCOc1ccc(NC(=O)Cn2nnc(C(=O)NCc3cccs3)c2N)cc1 | 13.8 |
| O=C(Oc1c(Cl)cc(Cl)c2cccnc12)c1cccs1 | 1.95 |
| Cc1cccc(C)c1NC(=O)CN(C)C(=O)C1CCN(c2ncnc3sc(C)c(C)c23)CC1 | -46.7 |
| COCCn1c(SCC(=O)Nc2ccc(OC)cc2)nnc1-c1ccoc1C | -3.58 |
| OC(COc1cccc2ccccc12)CN1CCN(c2ccccc2Cl)CC1 (centres unmarked) | -50.2 |
| O=C(Nc1cccc(C(=O)O)c1)/C(=C\c1ccc2c(c1)OCO2)NC(=O)c1ccccc1Cl | 3.5 |
| O=C(NC(CC(=O)N1CCN(c2ccc([N+](=O)[O-])cc2)CC1)c1ccccc1)c1ccccc1Cl (centres unmarked) | -85.3 |

| Structure (SMILES) | hERG current change (%, negative = inhibition) at 10uM [%] |
| --- | --- |
| CC(=O)Oc1cc2c(C(=O)NCCCN3CCOCC3)c(C)oc2c2ccccc12 | -18.2 |
| C=CCNC(=O)CN1CCC(c2nc3ccccc3[nH]2)CC1 | 7.7 |
| CCCn1c(N)c(C(=O)CSc2nnc(Cc3ccccc3)o2)c(=O)n(C)c1=O | -0.939 |
| CC(=O)N1CCc2cc(Br)cc(S(=O)(=O)NCc3ccc(Cl)cc3)c21 | -58.6 |
| COCCN1CC(=O)N2C(c3cccc(OC)c3)c3[nH]c4ccccc4c3C[C@H]2C1=O (some centres unmarked) | -38.6 |
| CCN(CC(=O)Nc1ccc(NC(C)=O)cc1)C(=O)Cc1cccc2ccccc12 | 4.98 |
| C=CCn1c(SCc2c(C(=O)OC)sc(N)c2C(=O)OC)nnc1-c1ccc(Br)cc1 | -65.4 |
| Cc1ccc(SCC(=O)Nc2ccc(F)cc2[N+](=O)[O-])cc1C | 11.7 |
| COc1ccc(-n2cnc3cc(C(=O)NCC4CCCO4)ccc32)cc1 (centres unmarked) | -17.9 |
| Cn1c(Cn2c(=O)sc3ccccc32)nnc1SCC(=O)NCc1ccccc1 | -0.25 |
| Cc1ccc(S(=O)(=O)N2CCOCC2)cc1C(=O)Nc1cccc(S(=O)(=O)N2CCCC2)c1 | -38.3 |
| O=C1CC(N2CCN(c3ccccn3)CC2)C(=O)N1c1ccc(F)cc1 (centres unmarked) | 14.7 |
| CCN(C(=O)COC(=O)Cc1c[nH]c2ccccc12)c1c(N)n(Cc2ccccc2)c(=O)[nH]c1=O | 16.3 |
| Cc1cc(C)cc(NC(=S)NCCCO)c1 | -0.803 |
| COc1cc(CNCCO)ccc1OCCc1ccccc1 | 6.61 |
| O=C1CN(C(=O)c2ccc(Br)o2)C(c2ccccc2)c2cc(F)ccc2N1 (centres unmarked) | -45.3 |
| CNC(=S)NC1CC2CCCC(C1)N2Cc1ccccc1OC (centres unmarked) | -10.1 |
| O=C(NCCc1ccccc1)C1CCN(S(=O)(=O)c2cccnc2)CC1 | 12.9 |
| Cc1ccc(C)c(NS(=O)(=O)c2cc(C(=O)NCC3CCCO3)ccc2C)c1 (centres unmarked) | -47.7 |
| COC(=O)c1ccccc1NC(=O)NC1CCCCC1 | 5.86 |
| COCCn1c(=O)c2c(nc3n2CC(C)CN3CCc2ccccc2)n(C)c1=O (centres unmarked) | -56.6 |
| C/C(=N\Nc1nc2ccccc2[nH]1)c1ccccn1 | -72.8 |
| CCOC(=O)N1CCN(CC(=O)Nc2ccc(OC)cc2)CC1 | -15.2 |
